Several values for one entry are separate records, joined by “and”; a condition that tells them apart may be missing. Equal entries are not always repeated. Inconclusive results are not listed. Some compounds were tested as several samples or in several runs, with calls that do not always agree. Activity calls are given as the source filed them. Unless noted, calls come from the whole dose curve; as a rule, active = well fitted curve in the direction sought with a large enough effect in the repeat runs; inconclusive = weak or mixed curves; inactive = no such curve, though single readings can be large; an effect the other way counts as inactive or inconclusive. Residues, ends and D or L forms follow the SMILES beside them.
Key:
[1] = molecular target: Progesterone receptor (Homo sapiens) (UniProt P06401); assay: qHTS assay to identify small molecule agonists of the progesterone receptor (PR) signaling pathway (AID 1346784; calls by dose curve; note: nearly all actives have a fitted effect of over 30% in size)
Sequence of Progesterone receptor (Homo sapiens) (P06401 whole entry, looked up): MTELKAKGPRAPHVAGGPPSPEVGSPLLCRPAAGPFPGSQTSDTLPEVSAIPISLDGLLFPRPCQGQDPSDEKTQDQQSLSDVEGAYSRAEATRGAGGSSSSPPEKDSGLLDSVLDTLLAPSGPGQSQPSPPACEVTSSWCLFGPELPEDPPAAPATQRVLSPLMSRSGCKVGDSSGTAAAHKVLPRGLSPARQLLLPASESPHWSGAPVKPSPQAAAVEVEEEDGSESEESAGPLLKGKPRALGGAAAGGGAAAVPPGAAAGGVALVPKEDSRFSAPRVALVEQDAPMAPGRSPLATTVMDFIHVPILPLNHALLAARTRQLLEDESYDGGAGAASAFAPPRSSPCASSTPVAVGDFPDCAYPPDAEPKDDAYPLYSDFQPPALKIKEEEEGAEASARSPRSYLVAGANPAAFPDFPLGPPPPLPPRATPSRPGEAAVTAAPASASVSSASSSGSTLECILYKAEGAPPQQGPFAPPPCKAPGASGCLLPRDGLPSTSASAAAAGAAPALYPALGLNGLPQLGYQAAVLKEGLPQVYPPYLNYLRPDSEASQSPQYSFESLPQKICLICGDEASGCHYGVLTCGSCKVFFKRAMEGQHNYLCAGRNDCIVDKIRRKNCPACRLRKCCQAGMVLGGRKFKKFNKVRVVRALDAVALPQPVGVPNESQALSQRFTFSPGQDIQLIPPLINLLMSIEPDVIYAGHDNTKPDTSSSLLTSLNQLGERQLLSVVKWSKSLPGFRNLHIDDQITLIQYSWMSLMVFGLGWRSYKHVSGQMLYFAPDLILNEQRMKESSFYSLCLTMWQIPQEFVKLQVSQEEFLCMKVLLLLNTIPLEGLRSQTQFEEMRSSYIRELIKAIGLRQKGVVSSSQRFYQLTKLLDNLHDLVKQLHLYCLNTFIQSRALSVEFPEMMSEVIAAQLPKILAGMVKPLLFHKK
Procedure, shortened: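 Cells (PR-UAS-bla HEK 293T, GripTite) were plated in assay medium containing 2% charcoal-stripped FBS and incubated 6 hr. Test compounds in DMSO were added for 16 hr at 37C. FRET substrate was then loaded for 2 hr at room temperature before fluorescence reading.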

[2] = molecular target: Progesterone receptor (Homo sapiens) (UniProt P06401); assay: qHTS assay to identify small molecule antagonists of the progesterone receptor (PR) signaling pathway (AID 1346795; active = well fitted inhibition curve with a large enough effect in the signal ratio in the repeat runs, not every such curve was filed as active; the % refers to the signal ratio)
Procedure, shortened: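 Antagonist mode: compounds tested against 1 nM (final) promegestone stimulation in HEK293T cells expressing PR-UAS-bla reporter, 16 hr at 37C, 5% CO2; beta-lactamase activity detected via B/G FRET substrate after 2 hr at room temperature.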

[3] = qHTS assay to identify small molecule antagonists of the progesterone receptor (PR) signaling pathway - cell viability counter screen (AID 1346798); note: series mostly up to about 92 µM; nearly all actives have a fitted effect of over 50% in size
Procedure, shortened: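 Counter screen for cytotoxicity: viability of PR-UAS-bla HEK293T cells was measured with CellTiter-Glo luminescence following 16 hr compound exposure in the presence of R5020.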

[4] = qHTS assay to identify small molecule agonists of the progesterone receptor (PR) signaling pathway - cell viability counter screen (AID 1346799; calls by dose curve; note: nearly all actives have a fitted effect of over 45% in size)
Procedure, shortened: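 Cells (PR-UAS-bla HEK293T) are plated at 3,000/well in 2% charcoal-stripped FBS medium, rested 6 hr, dosed and incubated 16 hr at 37C. CellTiter-Glo is then added and luminescence measured after 30 min at room temperature.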

[5] = qHTS assay to identify small molecule antagonists of the TGF-beta/Smad signaling pathway - cell viability counter screen (AID 1346824); note: nearly all actives have a fitted effect of over 50% in size
Procedure, shortened: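 Cytotoxicity counter-screen run in the same wells as the beta-lactamase Smad reporter read: CellTiter-Glo luminescence after 30 min at room temperature. HEK 293T SBE-bla cells had 5 hr compound exposure at 37 C with TGF-beta1 (0.25 ng/mL stock).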

[6] = qHTS assay to identify small molecule agonists of the TGF-beta/Smad signaling pathway - cell viability counter screen (AID 1346829); note: top concentration of the series differs between compounds; nearly all actives have a fitted effect of over 45% in size
Procedure, shortened: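 Same-well cytotoxicity: CellTiter-Glo added after the 2 hr room-temperature beta-lactamase substrate step, luminescence measured 30 min later; cells had 5 hr of compound at 37 C.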

[7] = qHTS assay to identify small molecule agonists of the TGF-beta/Smad signaling pathway (AID 1346859; active = well fitted activation curve with a large enough effect in the signal ratio in the repeat runs, not every such curve was filed as active; the % refers to the signal ratio; note: series mostly up to about 77 µM)
Procedure, shortened: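 Reporter line: HEK 293T with stably integrated SBE-controlled beta-lactamase. Compound exposure lasts 5 hr at 37 C and 5% CO2; substrate loading follows for 2 hr at room temperature, with emission read at 460 and 530 nm.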

[8] = molecular target: Thyrotropin-releasing hormone receptor (Homo sapiens) (UniProt P34981); assay: qHTS assay to identify small molecule antagonists of the thyrotropin-releasing hormone receptor (TRHR) signaling pathway (AID 1346877; active = well fitted inhibition curve with a large enough effect in the repeat runs, not every such curve was filed as active; note: series mostly up to about 51 µM)
Sequence of Thyrotropin-releasing hormone receptor (Homo sapiens) (P34981 whole entry, looked up): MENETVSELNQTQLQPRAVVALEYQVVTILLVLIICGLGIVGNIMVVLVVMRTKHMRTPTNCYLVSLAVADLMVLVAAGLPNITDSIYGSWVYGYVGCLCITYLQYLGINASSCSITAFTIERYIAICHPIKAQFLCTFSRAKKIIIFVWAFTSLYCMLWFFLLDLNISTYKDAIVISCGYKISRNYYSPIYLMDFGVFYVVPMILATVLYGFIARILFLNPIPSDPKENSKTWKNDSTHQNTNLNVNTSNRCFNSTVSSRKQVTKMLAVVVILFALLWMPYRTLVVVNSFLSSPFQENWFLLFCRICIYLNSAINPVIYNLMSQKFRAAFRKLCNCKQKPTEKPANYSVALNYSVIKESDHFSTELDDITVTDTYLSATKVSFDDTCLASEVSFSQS
Procedure, shortened: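 Cells (TRHR-HEK293) are plated and kept 18 h at 37 °C/5% CO2. A calcium-sensitive dye is added for 2 h, compound follows for 5 min at room temperature, and TRH is then given at 1 nM final.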

[9] = molecular target: Thyrotropin-releasing hormone receptor (Homo sapiens) (UniProt P34981); assay: qHTS assay to identify small molecule agonists of the thyrotropin-releasing hormone receptor (TRHR) signaling pathway (AID 1346891; calls by dose curve;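 note: HEK293 cells expressing TRHR with calcium dye readout; series mostly up to about 58 µM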)
Procedure, shortened: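 Cells: TRHR-Hek293, seeded and incubated 18 h. Dye loading: 2 h at 37 °C. Compound added from DMSO stock by pin tool. Read-out: kinetic calcium fluorescence over 3 min.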

[10] = Human pregnane X receptor (PXR) small molecule agonists, qHTS cell viability counter screen (AID 1346977); note: nearly all actives have a fitted effect of over 50% in size; note: potency is the fitted concentration of half-maximal effect
Procedure, shortened: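 Cytotoxicity counter screen run in the same wells as the PXR luciferase assay, using PXR-Luc HepG2 cells in charcoal-stripped serum medium. Viability: CellTiter-Fluor fluorescence after 24hr compound treatment.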

[11] = Caspase-3/7 induction in HepG2 cells by small molecules, qHTS assay (AID 1346978); note: nearly all actives have a fitted effect of over 15% in size
Procedure, shortened: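 Caspase-3/7 induction was measured by Caspase-Glo 3/7 luminescence (30 min, room temperature) after a 17 hr compound exposure of wild-type HepG2 cells seeded at 2,000 per well and pre-incubated 5 hr.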

[12] = Caspase-3/7 induction in CHO-K1 cells by small molecules, qHTS cell viability counter screen (AID 1346979); note: nearly all actives have a fitted effect of over 35% in size; note: potency is the fitted concentration of half-maximal effect
Procedure, shortened: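 Cytotoxicity counter screen run in parallel with the caspase-3/7 assay: CHO-K1 cells, 16hr compound treatment at 37C, then CellTiter-Fluor for 1hr before fluorescence reading.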

[13] = Caspase-3/7 induction in CHO-K1 cells by small molecules, qHTS assay (AID 1346980); note: nearly all actives have a fitted effect of over 15% in size
Procedure, shortened: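 Luminescent Caspase-Glo 3/7 read (30min, room temperature) quantified apoptosis induction. Cells were wild-type CHO-K1, treated with compound for 17hr at 37 C and 5% CO2.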

[14] = Caspase-3/7 induction in HepG2 cells by small molecules, qHTS cell viability counter screen (AID 1346981); note: series mostly up to about 92 µM; nearly all actives have a fitted effect of over 30% in size
Procedure, shortened: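 Steps: seed 2,000 HepG2 cells per well; incubate 5 hr at 37 C; pin-add compounds in DMSO; incubate 16 hr; add CellTiter-Fluor; after 1 hr at 37 C and 5% CO2, read fluorescence.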

[15] = molecular target: Nuclear receptor subfamily 1 group I member 2 (Homo sapiens) (UniProt O75469); assay: Human pregnane X receptor (PXR) small molecule agonists, qHTS assay (AID 1346982); note: nearly all actives have a fitted effect of over 35% in size; note: potency is the fitted concentration of half-maximal effect
Sequence of Nuclear receptor subfamily 1 group I member 2 (Homo sapiens) (O75469 whole entry, looked up): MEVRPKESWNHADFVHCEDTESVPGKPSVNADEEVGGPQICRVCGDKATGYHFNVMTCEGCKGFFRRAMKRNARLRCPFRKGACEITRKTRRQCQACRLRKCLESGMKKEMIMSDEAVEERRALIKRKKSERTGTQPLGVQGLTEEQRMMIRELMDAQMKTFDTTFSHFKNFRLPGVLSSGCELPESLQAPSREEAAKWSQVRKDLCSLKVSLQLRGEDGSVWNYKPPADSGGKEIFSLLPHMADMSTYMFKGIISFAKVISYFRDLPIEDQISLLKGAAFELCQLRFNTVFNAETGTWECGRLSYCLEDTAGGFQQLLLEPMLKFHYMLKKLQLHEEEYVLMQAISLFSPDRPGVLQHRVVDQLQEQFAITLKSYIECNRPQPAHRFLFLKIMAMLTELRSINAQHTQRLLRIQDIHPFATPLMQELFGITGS
Procedure, shortened: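 Agonist mode qHTS: PXR-Luc HepG2 cells plated 5 hr before DMSO-dissolved compounds were pinned in, cultured 24 hr at 37 C, 5% CO2; ONE-Glo luminescence readout.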

[16] = molecular target: Nuclear receptor subfamily 1 group I member 2 (Rattus norvegicus) (UniProt Q9R1A7); assay: Rat pregnane X receptor (rPXR) activation by small molecules, qHTS assay (AID 1346983); conditions: rPXR luciferase reporter cells, One-Glo luminescence, 24 h; stronger effect = higher value; note: nearly all actives have a fitted effect of over 20% in size
Sequence of Nuclear receptor subfamily 1 group I member 2 (Rattus norvegicus) (Q9R1A7 whole entry, looked up): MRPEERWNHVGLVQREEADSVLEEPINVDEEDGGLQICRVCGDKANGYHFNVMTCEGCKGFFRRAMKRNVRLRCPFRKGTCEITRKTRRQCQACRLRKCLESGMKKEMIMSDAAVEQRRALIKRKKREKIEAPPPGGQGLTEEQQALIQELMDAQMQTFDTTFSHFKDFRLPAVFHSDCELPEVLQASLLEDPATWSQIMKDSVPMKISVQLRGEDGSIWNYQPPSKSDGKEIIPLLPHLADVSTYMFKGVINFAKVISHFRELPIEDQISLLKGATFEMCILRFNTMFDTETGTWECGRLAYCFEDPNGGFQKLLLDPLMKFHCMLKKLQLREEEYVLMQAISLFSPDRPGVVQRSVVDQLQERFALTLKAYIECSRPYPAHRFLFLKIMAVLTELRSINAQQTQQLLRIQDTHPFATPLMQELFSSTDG
Procedure, shortened: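 Luminescent readout (One-Glo luciferase, 30 min room temperature) followed 24 hr compound treatment at 37 C of rPXR cells plated 2,000 per well and preincubated 5hr; qHTS format with compounds delivered in DMSO.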

[17] = molecular target: Nuclear receptor subfamily 1 group I member 2 (Homo sapiens) (UniProt O75469); assay: CYP3A4 induction through human pregnane X receptor (PXR) by small molecules, qHTS assay (AID 1346984); note: nearly all actives have a fitted effect of over 40% in size
Procedure, shortened: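 Steps: seed DPX-2 cells, 5 hr at 37C; pin-transfer compounds; 24 hr at 37C; add Luciferin-IPA (3uM final), 3 hr at 37C; add One-Glo, 30 min RT; read luminescence.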

[18] = molecular target: Nuclear receptor subfamily 1 group I member 2 (Homo sapiens) (UniProt O75469); assay: Human pregnane X receptor (PXR) activation by small molecules, qHTS assay (AID 1346985); note: nearly all actives have a fitted effect of over 40% in size
Procedure, shortened: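 DPX-2 cells (HepG2 co-transfected with a PXR response element and a CYP3A4-promoter luciferase construct) were seeded at 2,000 per well, rested 5 hr at 37C, then exposed to DMSO-dissolved compounds for 24 hr. Activation was read as luciferase luminescence.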

[19] = molecular target: Cytochrome P450 2D6 (Homo sapiens) (UniProt P10635); assay: Cytochrome P450 Family 2 Subfamily D Member 6 (CYP2D6) small molecule antagonists: luciferase reporter qHTS assay (AID 1671196); note: nearly all actives have a fitted effect of over 50% in size; note: potency is the fitted concentration of half-maximal effect
Sequence of Cytochrome P450 2D6 (Homo sapiens) (P10635 whole entry, looked up): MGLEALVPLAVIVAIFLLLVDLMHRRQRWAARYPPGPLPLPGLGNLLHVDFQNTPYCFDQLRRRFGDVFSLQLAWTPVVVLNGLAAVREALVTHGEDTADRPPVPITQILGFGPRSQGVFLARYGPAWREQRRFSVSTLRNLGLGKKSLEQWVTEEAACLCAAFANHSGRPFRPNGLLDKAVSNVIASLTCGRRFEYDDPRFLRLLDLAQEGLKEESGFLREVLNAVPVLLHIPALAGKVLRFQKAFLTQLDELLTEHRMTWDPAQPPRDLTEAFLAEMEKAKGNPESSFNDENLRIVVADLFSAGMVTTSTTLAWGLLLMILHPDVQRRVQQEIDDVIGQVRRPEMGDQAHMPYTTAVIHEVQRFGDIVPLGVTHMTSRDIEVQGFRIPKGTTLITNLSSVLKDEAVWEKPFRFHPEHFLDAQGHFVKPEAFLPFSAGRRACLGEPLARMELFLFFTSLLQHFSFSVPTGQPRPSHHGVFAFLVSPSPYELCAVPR
Procedure, shortened: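 P450-Glo format: CYP2D6 converts a proluciferin substrate to luciferin in an NADPH-driven reaction lasting 1 h at room temperature. Light output, proportional to CYP2D6 activity, reflects interference by test chemicals.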

[20] = molecular target: Cytochrome P450 2C19 (Homo sapiens) (UniProt P33261); assay: Cytochrome P450 Family 2 Subfamily C Member 19 (CYP2C19) small molecule antagonists: luciferase reporter qHTS assay (AID 1671197); note: nearly all actives have a fitted effect of over 65% in size; note: potency is the fitted concentration of half-maximal effect
Sequence of Cytochrome P450 2C19 (Homo sapiens) (P33261 whole entry, looked up): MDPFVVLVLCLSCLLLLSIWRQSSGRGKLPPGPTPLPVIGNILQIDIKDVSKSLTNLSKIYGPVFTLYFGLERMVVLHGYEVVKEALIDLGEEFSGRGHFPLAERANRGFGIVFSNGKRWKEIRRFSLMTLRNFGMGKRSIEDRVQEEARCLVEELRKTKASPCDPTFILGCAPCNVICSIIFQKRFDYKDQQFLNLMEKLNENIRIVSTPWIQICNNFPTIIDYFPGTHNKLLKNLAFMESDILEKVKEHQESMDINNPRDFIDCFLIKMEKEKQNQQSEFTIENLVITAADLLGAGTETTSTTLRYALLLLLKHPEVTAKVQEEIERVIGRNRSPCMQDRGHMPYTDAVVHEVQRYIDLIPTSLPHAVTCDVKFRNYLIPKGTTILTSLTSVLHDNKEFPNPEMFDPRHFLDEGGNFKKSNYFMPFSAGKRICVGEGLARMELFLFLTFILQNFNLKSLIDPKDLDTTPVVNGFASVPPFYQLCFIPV
Procedure, shortened: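 Quantitative high-throughput screen of the Tox21 library using CYP2C19 with proluciferin substrate. Reaction: NADPH regeneration, 37C, 1 h, after 10 min compound preincubation at room temperature. Readout: luminescence.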
% is set by controls: 0 for no effect and ±100 for the full control effect.

CC(O)CN(CCN(CC(C)O)CC(C)O)CC(C)O (stereo not given)
inactive: Potency [1] | outcome [2] | Potency [3] | Potency [4] | outcome [5] | Potency [6] | outcome [7] | outcome [8] | outcome [9] | Potency [10] | Potency [11] | Potency [12] | outcome [13] | Potency [14] | Potency [15] | max activation [16] -4.71% | outcome [17] | Potency [18] | Potency [20]
active: Potency [19] 36.2 µM

COC(=O)[C@H](Cc1ccccc1)NC(=O)[C@@H](N)CC(=O)O (H-Asp-Phe-OMe)
inactive: Potency [1] | outcome [2] | Potency [3] | Potency [4] | outcome [5] | Potency [6] | outcome [7] | outcome [8] | outcome [9] | Potency [10] | Potency [11] | Potency [12] | outcome [13] | Potency [14] | Potency [15] | max activation [16] -3.24% and -1.16% | outcome [17] | Potency [18] | Potency [19] | Potency [20]

CC1(C)[C@@H]2CC[C@@]1(C)C(=O)C2
inactive: Potency [1] | outcome [2] | Potency [3] | Potency [4] | outcome [5] | Potency [6] | outcome [7] | outcome [8] | outcome [9] | Potency [10] | Potency [11] | Potency [12] | outcome [13] | Potency [14] | Potency [15] | max activation [16] -1.13% | outcome [17] | Potency [18] | Potency [19] | Potency [20]

Cc1cc(=O)n(-c2ccccc2)n1C
inactive: Potency [1] | outcome [2] | Potency [3] | Potency [4] | outcome [5] | Potency [6] | outcome [7] | outcome [8] | outcome [9] | Potency [10] | Potency [11] | Potency [12] | outcome [13] | Potency [14] | Potency [15] | Potency [19] | Potency [20]

Cn1c(=O)c2[nH]cnc2n(C)c1=O
inactive: Potency [1] | outcome [2] | Potency [3] | Potency [4] | outcome [5] | Potency [6] | outcome [7] | outcome [8] | outcome [9] | Potency [10] | Potency [11] | Potency [12] | outcome [13] | Potency [14] | Potency [15] | Potency [19] | Potency [20]

CC(=O)NS(=O)(=O)c1ccc(N)cc1
inactive: Potency [1] | outcome [2] | Potency [3] | Potency [4] | outcome [5] | Potency [6] | outcome [7] | outcome [8] | outcome [9] | Potency [10] | Potency [11] | Potency [12] | outcome [13] | Potency [14] | Potency [15] | Potency [19] | Potency [20]

CC(=O)OCC(COC(C)=O)OC(C)=O
inactive and 4.33 µM (active): Potency [15]
inactive: Potency [1] | outcome [2] | Potency [3] | Potency [4] | outcome [5] | Potency [6] | outcome [7] | outcome [8] | outcome [9] | Potency [10] | Potency [11] | Potency [12] | outcome [13] | Potency [14] | max activation [16] 3.67% | outcome [17] | Potency [18] | Potency [19] | Potency [20]

C/C=C/c1ccc(OC)cc1
inactive and 21.9 µM (active): Potency [20]
inactive: Potency [1] | outcome [2] | Potency [3] | Potency [4] | outcome [5] | Potency [6] | outcome [7] | outcome [8] | outcome [9] | Potency [10] | Potency [11] | Potency [12] | outcome [13] | Potency [14] | Potency [15] | max activation [16] -1.43% | outcome [17] | Potency [18] | Potency [19]

OCCc1ccccc1
inactive: Potency [1] | outcome [2] | Potency [3] | Potency [4] | outcome [5] | Potency [6] | outcome [7] | outcome [8] | outcome [9] | Potency [10] | Potency [11] | Potency [12] | outcome [13] | Potency [14] | Potency [15] | Potency [19] | Potency [20]

Oc1ccc(/C=C/c2cc(O)cc(O)c2)cc1
inactive: Potency [3] | Potency [4] | outcome [5] | Potency [6] | outcome [7] | outcome [8] | outcome [9] | Potency [10] | Potency [11] | outcome [13] | Potency [14] | max activation [16] -1.25% | outcome [17]
active: Potency [12] 69.2 µM and 61.1 µM | Potency [15] 61.7 µM and 30.6 µM and 29.8 µM

CNC[C@H](O)c1cccc(O)c1
inactive: Potency [1] | outcome [2] | Potency [3] | Potency [4] | outcome [5] | Potency [6] | outcome [7] | Potency [10] | Potency [11] | Potency [12] | outcome [13] | Potency [14] | max activation [16] -0.862%

CCCNC(=O)NS(=O)(=O)c1ccc(Cl)cc1
inactive: Potency [1] | outcome [2] | Potency [3] | Potency [4] | outcome [5] | Potency [6] | outcome [7] | Potency [10] | Potency [11] | Potency [12] | outcome [13] | Potency [14] | Potency [15] | Potency [19] | Potency [20]

Cc1noc(NS(=O)(=O)c2ccc(N)cc2)c1C
inactive: Potency [1] | outcome [2] | Potency [3] | Potency [4] | Potency [6] | outcome [7] | outcome [8] | outcome [9] | Potency [10] | Potency [11] | Potency [12] | outcome [13] | Potency [14] | Potency [15] | Potency [19] | Potency [20]

NC(N)=O
inactive: Potency [1] | outcome [2] | Potency [3] | Potency [4] | outcome [5] | Potency [6] | outcome [7] | Potency [11] | outcome [13] | Potency [14] | max activation [16] -2.71% | outcome [17] | Potency [18] | Potency [19] | Potency [20]
14.1 µM (active) and inactive: Potency [10]
9.16 µM (active) and inactive: Potency [15]
5.15 µM (active) and inactive: Potency [12]
